# Results published in the OligoGym collection.
# Target: HCK
# Experiment: pooled miR-30 sensor sort-seq; sequence = guide strand
# Settings: shRNA
# Note: reference of the scale not given here.
row,Sequence,sensor-assay potency score (higher = more potent)
1,TTCCTCTAGGACCACCATCTGG,-1.25
2,TTTGACCAGCTTGTCATGCTGC,0.268
3,TTAGTGGTCTCGCTATCCCGGA,-1.31
4,TTCTTCTCCAGCTTGAGGGATT,-0.963
5,TTGGTGTGCTTGTTGTAGGTGG,-0.387
6,TTCCCTTCCAAATCACAGCTGT,0.224
7,TGATGTTGTAGAGCTCCTCTGG,-0.148
8,TTTAGTGGTCTCGCTATCCCGG,-0.689
9,TTGTTGTAGGTGGCCATCCAGA,-1.38
10,TCGTTGTCCTCAATGACCCGGG,-0.328
11,TTTGAGAATGTATTGCCTCCGA,-0.315
12,TAGTGGTCTCGCTATCCCGGAT,-0.53

# Target: HCST
# Experiment: as above
# Settings: shRNA
row,Sequence,sensor-assay potency score (higher = more potent)
1,TCTCTCTCCTGGAGTCGTCTGA,-1.08
2,TTGATGTAGACTTTGCCATCTT,-0.308
3,TAGACTTTGCCATCTTCTTGGG,-0.36
4,TAGACTTTGCCATCTTGGGCGG,-0.81
5,TCTCTCCTGGAGTCGTCTGAGC,-1.45
6,TTTGCCATCTTCTTGGGCGGGG,0.0264
7,ATGAGCAGCGATGCCACCGCAT,-1.5
8,TTGCCATCTTCTTGGGCGGGGC,-1.23
9,TGTAGACTTTGCCATCTTCTTG,-1.11
10,AACAAGAGCCTGAAGTGCCAGG,-0.933
11,TGTTGATGTAGACTTTGCCATC,-1.89
12,AGACTTTGCCATCTTCTTGGGC,-0.803

# Target: HDGF
# Experiment: as above
# Settings: shRNA
row,Sequence,sensor-assay potency score (higher = more potent)
1,TCTGGTGACAACACTGAGGGGG,0.602
2,TTCTTTTCCACCTCCATAGGAA,-0.534
3,TAAGGGAAGAGGTCTTTGGGGC,-0.718
4,TTCCCTTCCTCGTCGCTGCTGC,-0.283
5,TAGAACTGAAATCATCTACGGT,-0.169
6,TTCTCAGAGCTAAACTTCCAAA,-1.28
7,TTCTCGTTCTTCTCCTTGGCTG,-0.535
8,TTCCACACAGCTCTTTTTCTGG,-0.811
9,TCAGGCATCTCGTCAATCCGGG,-0.426
10,TCTGGGAGGACTGATAGCCGGA,-0.805
11,TTTCTCGTTCTTCTCCTTGGCT,-0.305
12,TTTCTCTCTGTCCTCTCAGTGG,-1.16
